This note sets out measurements from PubChem BioAssay (NCATS).

Inconclusive results are not listed. Calls of active or inactive are those of the source. Unless noted, the call rests on the fitted dose curve; in most records, active means well fitted cell-killing curve with a large enough effect; inconclusive means small, poorly fitted or top-dose-only effect; inactive means flat fitted curve, though single readings scatter.

Test [1] is described as follows: MultiTox-Fluor Cytotoxicity Assay - LYMP1-001 - Live Cells (AID 947). Further: potency means the concentration at half of the fitted maximal effect.
Test [2] can be described thus: Cell Viability - LYMP2-009 (AID 968). Further: potency means the concentration at half of the fitted maximal effect; nearly all actives have a fitted effect of over 55% in size.
The nature of test [3]: Cell Viability - LYMP2-013 (AID 970). Further: potency means the concentration at half of the fitted maximal effect; nearly all actives have a fitted effect of over 55% in size. Summed up:
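Human lymphoblastoid LYMP2-013 cells, 2500/well, treated 24 h at 37 C in complete medium; viability as intracellular ATP by CellTiter-Glo luminescence after 30 min. AC50 from Hill fits of qHTS concentration-response.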

A short description of test [4]: Cell Viability - LYMP2-015 (AID 971). Further: potency means the concentration at half of the fitted maximal effect; nearly all actives have a fitted effect of over 55% in size. In a few lines: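 LYMP2-015 human lymphoblastoid cells (2500/well) in complete medium, compound-treated 24 h at 37 C; viability read as cellular ATP by CellTiter-Glo luminescence after 30 min at room temperature. AC50 from Hill-equation fits of qHTS concentration-response data.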
Test [5] in a line: Cell Viability - LYMP2-021 (AID 974).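 Further: potency means the concentration at half of the fitted maximal effect; compound exposure lasts 24 hours at 37 °C; nearly all actives have a fitted effect of over 55% in size.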 In a few lines:
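Human lymphoblastoid LYMP2-021 cells, 2500/well in complete medium, treated 24 hours at 37 C. Intracellular ATP by CellTiter-Glo luminescence (30 min, RT); AC50 from Hill fits of concentration-response.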

A short description of test [6]: Cell Viability - LYMP2-006 (AID 978).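 Further: potency means the concentration at half of the fitted maximal effect; cells exposed to compound for 24 hours; nearly all actives have a fitted effect of over 60% in size.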 In a few lines: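 Concentration-dependent loss of intracellular ATP in a human lymphoblastoid line after 24 hr treatment at 37 C was measured by CellTiter-Glo luminescence, with AC50 values obtained from standard Hill-equation modelling.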
Test [7] in a line: Cell Viability - LYMP2-007 (AID 979).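 Further: potency means the concentration at half of the fitted maximal effect; cells exposed to compound for 24 h before reading; nearly all actives have a fitted effect of over 60% in size.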 Summed up:
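Human lymphoblastoid LYMP2-007 cells (2500/well) preincubated 5 h at 37 C, then treated 24 h at 37 C in complete medium. Viability by CellTiter-Glo ATP luminescence after 30 min at room temperature; AC50 from Hill fits.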

Test [8] addresses Androgen receptor (Homo sapiens) (UniProt P10275). Briefly: qHTS assay for small molecule antagonists of androgen receptor signaling (AID 588516; active means well fitted curve in the direction sought with a large enough effect in the signal ratio, with a control signal flat, not every such curve was filed as active; the % refers to the signal ratio). In a few lines:
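Antagonist-mode qHTS: inhibition of R1881 (10 nM)-driven beta-lactamase expression in GripTite HEK 293 cells is measured after 16 h; values are Hill-derived IC50s normalized between R1881 and DMSO wells.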

Test [9] addresses Bile acid receptor (Homo sapiens) (UniProt Q96RI1). Briefly: qHTS assay for small molecule antagonists of farnesoid X receptor signaling (AID 588526; calls by dose curve). In a few lines:
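Concentration-response titrations were fitted to the Hill equation for half-maximal inhibition and maximal response, with data normalised to 50 uM chenodeoxycholic acid and DMSO control wells. Cells: FXR-UAS-bla HEK293T, dialyzed FBS.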

Sequence of Androgen receptor (Homo sapiens) (P10275 whole entry, looked up): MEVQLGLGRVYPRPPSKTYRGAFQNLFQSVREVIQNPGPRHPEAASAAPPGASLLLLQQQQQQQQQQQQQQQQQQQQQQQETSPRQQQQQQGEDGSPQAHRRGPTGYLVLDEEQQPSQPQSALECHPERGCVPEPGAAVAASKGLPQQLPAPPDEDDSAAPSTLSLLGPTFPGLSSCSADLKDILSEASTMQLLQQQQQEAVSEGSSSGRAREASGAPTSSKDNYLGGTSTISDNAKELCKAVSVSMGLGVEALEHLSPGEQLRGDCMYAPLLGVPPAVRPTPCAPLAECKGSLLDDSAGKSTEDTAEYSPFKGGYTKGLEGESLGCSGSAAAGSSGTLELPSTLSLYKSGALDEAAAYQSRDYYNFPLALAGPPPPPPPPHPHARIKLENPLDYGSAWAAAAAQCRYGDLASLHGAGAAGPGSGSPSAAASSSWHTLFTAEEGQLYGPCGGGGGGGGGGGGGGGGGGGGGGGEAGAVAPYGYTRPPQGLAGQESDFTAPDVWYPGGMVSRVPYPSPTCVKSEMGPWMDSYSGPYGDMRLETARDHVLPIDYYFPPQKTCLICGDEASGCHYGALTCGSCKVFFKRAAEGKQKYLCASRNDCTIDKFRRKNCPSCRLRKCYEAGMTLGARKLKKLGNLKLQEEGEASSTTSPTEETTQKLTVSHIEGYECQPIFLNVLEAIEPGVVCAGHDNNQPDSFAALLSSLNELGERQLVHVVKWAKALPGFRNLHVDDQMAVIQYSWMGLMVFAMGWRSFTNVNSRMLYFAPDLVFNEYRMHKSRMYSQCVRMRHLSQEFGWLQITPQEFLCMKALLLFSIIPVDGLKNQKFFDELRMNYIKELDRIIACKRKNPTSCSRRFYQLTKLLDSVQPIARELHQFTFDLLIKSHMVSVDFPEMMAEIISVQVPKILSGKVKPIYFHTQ
Sequence of Bile acid receptor (Homo sapiens) (Q96RI1 whole entry, looked up): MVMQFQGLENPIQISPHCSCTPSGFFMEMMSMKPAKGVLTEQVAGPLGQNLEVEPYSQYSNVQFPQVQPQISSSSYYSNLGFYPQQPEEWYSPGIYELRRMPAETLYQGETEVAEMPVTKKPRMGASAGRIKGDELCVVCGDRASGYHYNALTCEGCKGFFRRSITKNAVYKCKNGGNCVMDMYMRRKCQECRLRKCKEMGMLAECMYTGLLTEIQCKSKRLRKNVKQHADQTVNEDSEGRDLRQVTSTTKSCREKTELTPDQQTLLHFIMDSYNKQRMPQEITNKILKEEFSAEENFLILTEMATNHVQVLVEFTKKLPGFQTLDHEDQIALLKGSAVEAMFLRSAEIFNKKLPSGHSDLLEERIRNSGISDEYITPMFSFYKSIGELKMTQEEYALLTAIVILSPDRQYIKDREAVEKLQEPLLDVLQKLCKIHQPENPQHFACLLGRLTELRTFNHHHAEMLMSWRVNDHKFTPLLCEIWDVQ

For the compound `O=C1C(Cl)=C(Cl)C(=O)C(Cl)=C1Cl`, the Potency in test [1] was 39.8 µM (active); in test [2], 20 µM (active); in test [3], 31.6 µM (active); in test [4], 39.8 µM (active); in test [5], 12.6 µM (active); in [6] it was 31.6 µM (active). In addition, in test [7], the Potency was 15.8 µM (active).

Regarding `CCS(=O)CCSP(=O)(OC)OC` (centres undefined), the Potency result in [8] is “inactive”. The call in test [9] was inactive.
